Assay results as given in PubChem BioAssay AID1159580 (chemical genetic matrix, 2015).
Hit rate of the full screen: of about 5,500 compounds, about 2,000 (36%) were called active. Inconclusive results (about 18%) are left out. No stated cut-off is given here; in the data, active means normalized growth mostly below about 0.91 (no sharp cut-off); inconclusive means no clear call, values can overlap the other calls; inactive means mostly above about 0.92. This is one part of the list.

Test: chemical genetic growth profiling, strain panel (AID 1159580);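 further: tested at 20 µM; growth read once vehicle control cultures reached saturation at 30 °C; 1 = growth at the plate median or of vehicle wells; lower values mean less growth of the strain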
Conditions: S. cerevisiae deletion strains, growth OD

Measured: normalized growth

COCCCOc1ccnc(CS(=O)c2nc3ccccc3[nH]2)c1C (stereo not drawn)
inactive: locus YHR030C, strain SLT2, hits give low values 0.94 | locus YHR079C, strain IRE1, hits give low values 0.93 | locus YJL095W, strain BCK1, hits give low values 0.913 | locus YJR066W, strain TOR1, hits give low values 0.907 | locus YLR113W, strain HOG1, hits give low values 0.909 | locus YNL183C, strain NPR1, hits give low values 0.879 | locus YOR231W, strain MKK1, hits give low values 0.93 | locus YPL256C, strain CLN2, hits give low values 0.897
